Screening data: PubChem, National Center for Advancing Translational Sciences (NCATS)
HPGD inh = inhibitors of human 15-hydroxyprostaglandin dehydrogenase (HPGD) | purified HPGD, NADH fluorescence kinetic, PGE2 substrate | hit rate 4.3% among 150,000 | AID 894 | Potency, µM, inactives show top-dose activity change, negative = inhibition, most hits filed as inhibitors | P15428; active means well fitted inhibition curve with a large enough effect, not every such curve was filed as active; inconclusive means small, poorly fitted or top-dose-only effect, or another doubt; inactive means no such curve, though single readings can be large or run the other way; further: potency means the concentration at half of the fitted maximal effect
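20 nM HPGD preincubated 15 min at room temperature with compound in 50 mM Tris-HCl pH 8, 0.01% Tween 20. Started with 1 mM NAD+ and 30 uM prostaglandin E2; NADH fluorescence (360/450 nm) read 5 times over 30-s intervals, last minus first.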
PNC inhibitor = blocks assembly of the perinucleolar compartment; PC3M PTB-GFP, PNC prevalence imaging, 16 h; stronger effect = lower value; activity change (PNC), negative = inhibition, % at 10 µM; hit rate 3.1% among 140,000; AID 2417;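 active means readout at or below -70, meaning at least 70% loss of cells showing the perinucleolar compartment, a nuclear body marking cancer cells; inconclusive means readout between -30 and a set limit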;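 further: plate controls were DMSO wells for no effect and camptothecin positive control wells for full effect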
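PC3M cells stably expressing PTB-GFP, 750–1000 cells/well, treated 16 h at 37 °C with compound (23 nl of library stock), in duplicate. After paraformaldehyde fixation and Hoechst stain, imaged at 20x; PNC prevalence scored by image analysis.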
ALDH1A1 inh = inhibitors of human aldehyde dehydrogenase 1A1; Potency, µM (highest dose often 75.3 µM), without a hit: at the highest dose activity, negative = inhibition, usual class: inhibitors; P00352; AID 1030; Purified ALDH1A1, NADH fluorescence, propionaldehyde substrate; hit rate 7.3% among 220,000; active means well fitted inhibition curve with a large enough effect, not every such curve was filed as active; inconclusive means small, poorly fitted or top-dose-only effect, or another doubt; inactive means no such curve, though single readings can be large or run the other way;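 further: potency means the concentration at half of the fitted maximal effect; plate controls were no enzyme wells and a reference inhibitor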
GLA inh pH 4.5 = alpha-galactosidase A (human) inhibition, pH 4.5; P06280; purified enzyme, 4-MU-alpha-Gal fluorescence, pH 4.5; AID 1467; 230,000 tested, under 10 active; activity change, negative = inhibition, % at 105 µM;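 further: 0% = full activity with enzyme and -100% = basal without enzyme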
ALOX12 inhib = inhibitors of human 12-lipoxygenase (ALOX12). P18054. purified 12-hLO, xylenol orange hydroperoxide absorbance. Potency, µM (highest dose often 57.1 µM), for the others: at the highest dose activity change, negative = inhibition, actives largely listed as inhibitors. hit rate 0.12% among 150,000; further: potency means the concentration at half of the fitted maximal effect; nearly all actives have a fitted effect of over 55% in size
Target sequence (P18054 whole entry, looked up): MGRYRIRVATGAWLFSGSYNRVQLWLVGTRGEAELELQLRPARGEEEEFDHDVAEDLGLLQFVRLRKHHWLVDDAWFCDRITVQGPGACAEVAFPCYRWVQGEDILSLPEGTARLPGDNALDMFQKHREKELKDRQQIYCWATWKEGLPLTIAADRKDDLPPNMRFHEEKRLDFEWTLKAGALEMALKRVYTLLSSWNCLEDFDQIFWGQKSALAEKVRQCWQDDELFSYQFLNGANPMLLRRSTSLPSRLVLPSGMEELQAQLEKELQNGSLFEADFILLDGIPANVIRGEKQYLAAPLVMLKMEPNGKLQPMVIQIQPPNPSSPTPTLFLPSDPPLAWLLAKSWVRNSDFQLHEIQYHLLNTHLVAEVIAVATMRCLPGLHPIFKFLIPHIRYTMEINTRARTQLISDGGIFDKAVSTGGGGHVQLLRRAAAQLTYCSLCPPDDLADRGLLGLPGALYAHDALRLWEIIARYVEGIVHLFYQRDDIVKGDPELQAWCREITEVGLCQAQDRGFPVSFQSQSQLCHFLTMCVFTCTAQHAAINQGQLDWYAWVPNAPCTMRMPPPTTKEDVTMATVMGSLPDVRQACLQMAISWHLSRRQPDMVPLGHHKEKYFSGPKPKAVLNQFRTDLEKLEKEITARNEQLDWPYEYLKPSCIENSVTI
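150 nM 12hLO, 25 mM Hepes pH 7.0 + 0.01% Triton X-100; cpd preinc 15 min RT; 40 uM arachidonic acid, 30 min RT; Fe-XO 30 min; A573/A405 ratio as read-out.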
GLA spleen mod = alpha-galactosidase A (human) modulation; human spleen homogenate, 4MU-alpha-Gal fluorescence, 40 min; Potency, µM (highest dose often 80 µM), for the others: at the top dose activity change, negative = inhibition, usual class: inhibitors; hit rate 0.008% among 240,000; AID 2107;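 further: potency means the concentration at half of the fitted maximal effect; 0% = enzyme with vehicle and -100% = no enzyme basal signal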
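qHTS titration in buffer at pH 5.0. Alpha-galactosidase activity in spleen homogenate was measured via 4-methylumbelliferone release from 1 mM fluorogenic substrate after 40 min at 37C and a pH 10 stop. AC50 came from Hill fits of control-normalized data.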
* marks the source's active call; other numbers are inactive results; ? = inconclusive; · = not tested or not shown; ! = not confirmed by another sample; [ ] = remark or other dose. Hits are enriched below; roughly 10% of the tested compounds scored in any of these assays. Unless noted, the call rests on the fitted dose curve; in most records, active means well fitted curve in the direction sought with a large enough effect; inconclusive means small, poorly fitted or top-dose-only effect, or another doubt; inactive means no such curve, though single readings can be large; an effect the other way counts as inactive or inconclusive. Unless noted, on the % scale 0 is the no-effect control and ±100 the full control effect.

SMILES	HPGD inh	PNC inhibitor	ALDH1A1 inh	GLA inh pH 4.5	ALOX12 inhib	GLA spleen mod
Cc1ccc(-n2ncc3c(=O)[nH]c(SCC(=O)N4CCC(C)CC4)nc32)cc1C	-13.6%	3.3	5.5%	7.3	0.9%	6.6%
Cc1cccc(C[C@H](C(=O)O)N2C(=O)c3ccc(C(=O)O)cc3C2=O)c1	·	·	·	·	·	-0.5%
Cc1ccc(Nc2c([N+](=O)[O-])c(=O)n(C)c3ccccc23)cc1C	-11.2%	3.7	8.91µM*	-8.0	-1.5%	-5.2%
COc1ccc(OC)c(N(CC(=O)Nc2ccc3c(c2)OCO3)S(=O)(=O)c2ccccc2)c1	31.6µM*	7.6	-6.0%	-1.8	-3.0%	-4.0%
CC(Sc1ccc(S(=O)(=O)N2CCOCC2)cc1[N+](=O)[O-])C(=O)O (centres undefined)	-17.3%	-20.2	?	-14.5	-0.1%	7.9%
Cc1cnc(CNc2nc(-c3ccc(N(C)C)cc3)nc3ccccc23)cn1	-16.3%	·	-14.4%	-2.5	-16.1%	0.8%
Cc1c(C(=O)N2CCCCC2)sc(N)c1C#N	12.6µM*	-18.7	?	0.8	-4.4%	3.6%
COc1ccc(C(C)=O)cc1CSc1nc2ccccc2c(=O)n1-c1ccccc1C	-1.3%	-8.7	?	-14.7	-3.9%	-12.6%
COc1ccc(NC(=S)NNC(=O)c2nnn(-c3ccccc3)c2C)cc1	-8.7%	?	?	1.3	-1.0%	8.0%
COc1ccc(C)cc1S(=O)(=O)Nc1ccc(F)c(Cl)c1	28.2µM*	?	-5.3%	7.8	7.8%	10.1%
COc1cccc(-c2cncnc2Nc2ccccc2)c1	·	·	-3.0%	·	·	1.7%
O=C(Nc1ccc2c(c1)OCO2)[C@@H]1[C@@H]2C(=O)N(C3CCCCC3)C(=O)[C@@H]2C2c3ccccc3C=CN21 (some centres undefined)	-10.3%	15.4	11.2µM*	0.7	0.6%	0.6%
C[C@@]12CCC(OC(=O)c3ccccc3)CC1CCc1ccccc12 (some centres undefined)	-17.7%	·	3.1%	-2.7	-0.7%	-7.5%
COC(=O)C1=C(C)N(Cc2ccccc2)C(=O)N[C@H]1c1ccccc1	-1.8%	40.5	7.94µM*!	-8.8	-6.8%	7.0%
c1cc2c3c(c1)c1c(n3CCNC2)CCCC1	-17.5%	·	5.0%	-6.7	-1.3%	-0.7%
N#C/C(=C\c1ccc(-c2cccc([N+](=O)[O-])c2)o1)c1nnc(N2CCOCC2)n1-c1ccccc1	·	·	7.94µM*	1.6	·	2.6%
O=C(C1=C[C@H](C2CCCCC2)C[C@H](OCc2ccc(CO)cc2)O1)N1CCN(Cc2ccccc2)CC1	·	·	14.1µM*	-13.6	·	0.1%
O=C(CSc1nnc(CNC(=O)C23CC4CC(CC(C4)C2)C3)n1-c1ccc(F)cc1)Nc1ccc(F)cc1	-5.9%	-3.2	9.6%	-0.5	-4.9%	9.3%
Cn1c(=O)c(-c2cccs2)nc2cncnc21	·	·	?	·	·	7.1%
CCOC(=O)C1(Cc2ccccc2)CCCN(Cc2ccncc2)C1 (centres undefined)	·	·	1.4%	-1.7	·	-4.2%
O=C(O)c1cccc(NC(=S)NC(=O)c2ccc(-c3ccccc3)cc2)c1	·	·	25.1µM*	4.3	·	-4.8%
C/C=C1\COC(C(=O)NCCN2CCOCC2)(C(F)(F)F)C=C1C=C1CCCCC1 (centres undefined)	·	·	·	·	·	4.6%
CCOc1ccc(NS(=O)(=O)c2ccc(NC(C)=O)c(OC)c2)cc1	-0.8%	30.2	5.01µM*	4.1	7.3%	3.9%
O=C(O)c1ccc(S(=O)(=O)N[C@H](Cc2ccccc2)C(=O)O)cc1	·	·	·	·	·	12.1%
N#CC1=C(N)OC2=C(C(=O)CC(c3ccccc3)C2)C1c1ccc2c(c1)OCO2 (centres undefined)	28.2µM*	35.2	11.2µM*	-2.4	-6.0%	-0.8%
SMILES	HPGD inh	PNC inhibitor	ALDH1A1 inh	GLA inh pH 4.5	ALOX12 inhib	GLA spleen mod
O=C(OC1CCS(=O)(=O)c2sccc21)c1ccccc1 (centres undefined)	-9.8%	?	22.4µM*	-9.8	-8.8%	-7.3%
CC(C)(C)NC(=O)CN(C(=O)CN1C(=O)C(=O)c2ccccc21)C(C)(C)C	·	·	0.126µM*	3.7	·	-0.4%
CCCn1c(CCC(=O)O)nc2cc(S(=O)(=O)N3CCCC3)ccc21	·	·	·	3.6	·	-2.1%
CCC(C(=O)NCc1ccco1)N(C(=O)CNS(=O)(=O)c1ccccc1)c1ccc(OC)cc1 (centres undefined)	-8.5%	11.9	-9.8%	-0.9	3.1%	-1.3%
Oc1ccccc1-c1cc(-c2ccccc2)no1	1.58µM*	?	4.4%	-15.9	3.3%	11.2%
CC(=O)C1=C(C)NC(SCC(=O)c2ccc(Cl)cc2)=C(C#N)C1c1ccco1 (centres undefined)	31.6µM*	28.5	20µM*	-7.0	?	-0.2%
Cc1ccc2c(c1)C(=O)C(=O)N2CCOc1ccccc1	·	·	1.26µM*	-2.9	·	7.4%
COc1ccc(N=C2C(=O)Nc3c(C)cccc32)cc1	-0.1%	36.6	14.1µM*	-1.4	-7.6%	-4.2%
Cc1ccc(S(=O)(=O)/C=C\C#N)cc1	3.55µM*	·	0.0112µM*	4.8	-9.2%	3.6%
COc1ccc(C)cc1S(=O)(=O)N(C)CC(=O)Nc1ccccc1	-4.2%	-107.9*	?	-9.3	-2.2%	-14.5%
COc1cccc(/C=N/NC(=O)NC2CCCCC2)c1O	·	·	·	4.5	·	6.0%
O=C(O)[C@@H](Br)[C@@H](Br)c1ccccc1[N+](=O)[O-]	-3.0%	·	2.9%[13.5 µM]	·	-2.6%[11.4 µM]	·
O=C(NCCCN1CCCC1)c1ccc(Cn2c(=S)[nH]c3ccc(Br)cc3c2=O)cc1	·	·	22.4µM*	-14.0	·	2.4%
O=C(C1CC(c2ccccc2O)=NO1)N1CCc2ccccc2C1 (centres undefined)	15.8µM*	20.8	-2.8%	1.1	-0.5%	20.3%
COc1cc(C)ccc1OCCOCCOc1cc(C)c(C)cc1Br	-24.4%	-3.8	-5.3%	2.5	-21.2%	0.0%
